Screens from PubChem.
This is a sample that favours compounds with a hit; in the whole collection about 3.5% have one here.
rCAG RNA binder – molecules binding r(CAG) RNA repeats; 370,000 tested, 1.3% active; inhibition, % at 3 µM; r(CAG) RNA repeat, TO-PRO-1 dye displacement fluorescence;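 active = inhibition above the plate cutoff, the mean of all test compounds on that plate plus 3 SD, cut at about 35% in these data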;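 note: higher means more dye released from RNA so lower well fluorescence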
PG9 Ab binder – binds the HIV-1 gp120 antibody PG9; TR-FRET gp120-PG9 antibody binding; inhibition, % at 6.7 µM; 360,000 tested, 0.43% active; in the data active = inhibition above about 8.5%
MBD2 DNA inh – inhibitors of human MBD2 binding to methylated oligonucleotide | Q9UBB5 | TR-FRET | inhibition, % at 4.4 µM | 370,000 tested, 0.31% active | AID 686964; in the data active = inhibition above about 13%
LEDGF integ inh – blocks HIV-1 LEDGF/p75-dependent DNA integration; 370,000 tested, 0.64% active; AID 743269; TR-FRET IN-LEDGF/p75 DNA integration, Eu/Cy5; inhibition, % at 3.7 µM;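 active = inhibition above the screen-wide mean plus 3 SD, cut at about 13% in these data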;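 note: signal is the Cy5 over europium emission ratio at 671 and 618 nm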
UHRF1 binding – blocks human UHRF1 binding to methylated DNA. inhibition, % at 4.4 µM. 370,000 tested, 0.75% active. UHRF1 binding to methylated oligo, TR-FRET; in the data active = inhibition above about 21%;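 note: UHRF1 SRA domain binding a hemimethylated CpG hairpin DNA probe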
DNMT1 block – blocks human DNA methyltransferase DNMT1; 360,000 tested, 0.83% active; DNMT1 molecular beacon, Hinp1I cleavage, fluorescence; AID 588458; P26358; inhibition (reported as % activation of signal), % at 10 µM; in the data active = inhibition above about 50%
Target sequence (P26358 504-1616 limits assumed): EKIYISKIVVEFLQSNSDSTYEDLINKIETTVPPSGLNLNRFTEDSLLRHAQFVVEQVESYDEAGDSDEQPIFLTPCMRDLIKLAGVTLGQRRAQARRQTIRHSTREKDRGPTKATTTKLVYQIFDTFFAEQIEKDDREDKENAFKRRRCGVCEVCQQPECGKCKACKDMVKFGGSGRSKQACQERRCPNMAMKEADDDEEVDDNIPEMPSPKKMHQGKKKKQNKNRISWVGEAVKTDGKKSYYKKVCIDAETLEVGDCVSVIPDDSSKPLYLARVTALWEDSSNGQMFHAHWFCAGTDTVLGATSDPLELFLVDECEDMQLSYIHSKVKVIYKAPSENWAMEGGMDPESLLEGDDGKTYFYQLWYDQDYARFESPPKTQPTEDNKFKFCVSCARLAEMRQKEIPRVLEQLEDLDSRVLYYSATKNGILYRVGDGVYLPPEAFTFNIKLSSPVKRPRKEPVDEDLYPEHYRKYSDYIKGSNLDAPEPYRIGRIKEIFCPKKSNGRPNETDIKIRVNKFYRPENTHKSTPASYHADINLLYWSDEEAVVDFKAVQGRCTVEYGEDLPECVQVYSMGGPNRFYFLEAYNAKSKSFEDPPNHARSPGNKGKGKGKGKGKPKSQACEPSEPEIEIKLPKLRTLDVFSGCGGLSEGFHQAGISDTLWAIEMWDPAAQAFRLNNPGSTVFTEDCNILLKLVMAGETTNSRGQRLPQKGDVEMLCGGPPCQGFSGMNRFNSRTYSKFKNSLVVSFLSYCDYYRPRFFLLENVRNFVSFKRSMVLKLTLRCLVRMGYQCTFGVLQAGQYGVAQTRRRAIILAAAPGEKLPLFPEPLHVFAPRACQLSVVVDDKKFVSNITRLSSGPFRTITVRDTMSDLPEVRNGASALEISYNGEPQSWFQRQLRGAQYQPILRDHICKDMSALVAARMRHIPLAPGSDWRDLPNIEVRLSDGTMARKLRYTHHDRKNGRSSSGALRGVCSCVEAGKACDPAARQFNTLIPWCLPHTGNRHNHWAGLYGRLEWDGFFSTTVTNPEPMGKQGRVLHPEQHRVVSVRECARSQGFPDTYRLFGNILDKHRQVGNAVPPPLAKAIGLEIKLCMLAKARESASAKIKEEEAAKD
IN multimer act – counter-screen for LEDGF/p75 integration inhibitors: HIV-1 integrase multimerization activators | shares compounds with LEDGF integ inh | TR-FRET HIV-1 integrase multimerization, biochemical | activation, % at 7.7 µM | 2,000 tested, 17% active; in the data active = activation above about 8.9%
TRFRET interf – TR-FRET optical interference, LEDGF/p75 integration counter-screen; shares compounds with LEDGF integ inh; TR-FRET optical interference counterscreen, HIV-1 IN multimerization; inhibition, % at 7.7 µM; 2,000 tested, under 10 active;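 active = inhibition above the mean over all tested compounds plus 3 SD, which no compound reached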
LEDGF integ conf – LEDGF/p75-dependent HIV-1 integration inhibition, confirmation. shares compounds with LEDGF integ inh. TR-FRET LEDGF/p75-dependent HIV-1 integration, biochemical. inhibition, % at 3.7 µM. 2,000 tested, 36% active. AID 1053136; in the data active = inhibition above about 14%
Of the large screens only hits and unclear results are named; the others gave an inactive call (follow-up assays come after a bar, where shown).

CC(C)N1C(=O)c2ccccc2NC(=O)C1C(=O)NCc1cccc(C(F)(F)F)c1 (configuration not stated)	none (no result: DNMT1 block)
COc1ccc(-n2cc(COC(=O)NCCc3c[nH]c4ccccc34)nn2)cc1	none (no result: PG9 Ab binder, DNMT1 block)
Cc1cccc(C)c1-n1nnnc1C(c1cccc2ccccc12)N1CCN(C/C=C/c2ccccc2)CC1 (configuration not stated)	none
CCOC(=O)c1oc2c(O)c(O)ccc2c(=O)c1-c1nncn1-c1ccccc1	LEDGF integ inh 45 | IN multimer act inactive | TRFRET interf inactive | LEDGF integ conf 40
COc1ccccc1CN(C)C(=O)CN1CCN(CC(=O)Nc2ccccc2Cl)CC1	none
COc1c(NC=O)c2c(c([N+](=O)[O-])c1OC)C(=O)OC2	LEDGF integ inh 14 | IN multimer act inactive | TRFRET interf inactive | LEDGF integ conf inactive
COc1ccc(/C=N/Nc2nnc(C)n2N)cc1OC(C)=O	LEDGF integ inh 32 | IN multimer act inactive | TRFRET interf inactive | LEDGF integ conf inactive
CC1(C(=O)NS(=O)(=O)c2ccc(Cl)cc2)CCN1C(=O)C/C=C/c1ccccc1 (configuration not stated)	none
COc1cccc(/C=N/n2c(COc3ccccc3)n[nH]c2=S)c1OC	none
COc1cc(N)c2ncccc2c1Br	LEDGF integ inh 28.6 | IN multimer act inactive | TRFRET interf inactive | LEDGF integ conf inactive
Cc1ccc(CNC(=O)/C=C/c2cccs2)cc1	LEDGF integ inh 25.2 | IN multimer act inactive | TRFRET interf inactive | LEDGF integ conf inactive
CCCCCCCCN1C(=O)[C@H](CC(=O)N2CCN(C(=O)C3CC3)CC2)C[C@@]2(C(=O)OC)CC(C)(C)CC=C12	none (no result: DNMT1 block)
COc1cc(C2C(C#N)=C(N)Oc3cc(C)oc(=O)c32)cc2c1OCO2 (configuration not stated)	LEDGF integ inh 20, UHRF1 binding 42 | IN multimer act inactive | TRFRET interf inactive | LEDGF integ conf 14
CN(C(=O)COC(=O)c1cncc(Br)c1)C1CCCCC1	LEDGF integ inh 16 | IN multimer act inactive | TRFRET interf inactive | LEDGF integ conf inactive
O=C(CN1C(=O)/C(=C\c2cccc(Br)c2)Oc2ccccc21)NCCCN1CCOCC1	none
Cc1ccc2occ(/C=N/NC(=O)c3ccccc3O)c(=O)c2c1	LEDGF integ inh 18 | IN multimer act inactive | TRFRET interf inactive | LEDGF integ conf 24
Cc1cc(NC(=O)CSc2nc3[nH]c(=O)cc(O)c3s2)ccc1Br	none
CCN1CCCC1CNC(=O)Cn1nc(C)n2c(cc3cc(F)ccc32)c1=O (configuration not stated)	LEDGF integ inh 19 | IN multimer act inactive | TRFRET interf inactive | LEDGF integ conf inactive
CCCCCCN1C[C@H](O)[C@@H](n2cc(C3CC3)nn2)C[C@@H]1c1ccc(OC)cc1	none
COc1ccc(NCc2cc3cc(OC)ccc3[nH]c2=O)cc1	LEDGF integ inh 16 | IN multimer act inactive | TRFRET interf inactive | LEDGF integ conf inactive
CC(C)(C)OC(=O)N/N=C/c1cccn1-c1ccc([N+](=O)[O-])cc1	LEDGF integ inh 14 | IN multimer act inactive | TRFRET interf inactive | LEDGF integ conf inactive
Cc1nc2sc(C(c3ccco3)N3CCN(c4cccc(Cl)c4)CC3)c(O)n2n1 (configuration not stated)	LEDGF integ inh 20 | IN multimer act inactive | TRFRET interf inactive | LEDGF integ conf inactive
COc1ccc(-c2csc(NC(=O)c3ccccc3OC)c2C(=O)O)cc1OC	none
COC(=O)c1sccc1NC(=O)c1ccccc1C(=O)O	none
Cc1nc2sc(C(c3ccco3)N3CCC(C)CC3)c(O)n2n1 (configuration not stated)	LEDGF integ inh 13 | IN multimer act inactive | TRFRET interf inactive | LEDGF integ conf inactive
O=C(NC1CCCC1)C(c1cccnc1)N(Cc1ccc(F)cc1)C(=O)c1csnn1 (configuration not stated)	LEDGF integ inh 20.6 | IN multimer act inactive | TRFRET interf inactive | LEDGF integ conf inactive
S=c1[nH]nc(-c2ccccn2)n1/N=C/c1ccco1	none
Cc1ccc(C)c(-n2c3nc(=O)[nH]c(=O)c-3cc3cc([N+](=O)[O-])ccc32)c1	LEDGF integ inh 21.1 | IN multimer act inactive | TRFRET interf inactive | LEDGF integ conf 21.5
O=C1OCCOC2CCCc3oc(C4=CCCCC4)c1c32 (configuration not stated)	none (no result: DNMT1 block)
COC(=O)[C@]12C[C@H](CC(=O)NCC3CCCCC3)C(=O)N(Cc3ccc(Cl)cc3Cl)C1=C[C@H](C(C)C)O[C@@H]2C1CC1	none (no result: PG9 Ab binder, DNMT1 block)
Cc1cccc(/N=C/c2sc3ccccc3c2O)n1	LEDGF integ inh 50 | IN multimer act inactive | TRFRET interf inactive | LEDGF integ conf inactive
Cn1cc(/C=N/NC(=O)c2cc3cc(Br)ccc3o2)c2ccccc21	none
N#CC1C(=O)Nc2cccnc21 (configuration not stated)	LEDGF integ inh 27.4 | IN multimer act inactive | TRFRET interf inactive | LEDGF integ conf inactive
O=C(N/N=C/C=C/c1ccco1)C(O)c1ccccc1 (configuration not stated)	LEDGF integ inh 25.9 | IN multimer act inactive | TRFRET interf inactive | LEDGF integ conf 25.8
COc1ccc(NS(=O)(=O)c2ccc(Cl)c(NC(=O)c3ccccc3F)c2)cc1	none
CNC(=O)c1cc2cccc(OC)c2oc1=O	none
O=C(NCc1cnc2ccccn12)C1CCC(=O)N(Cc2ccccc2F)C1 (configuration not stated)	LEDGF integ inh 17 | IN multimer act inactive | TRFRET interf inactive | LEDGF integ conf inactive
COc1ccc2[nH]c(=O)c(CN(C(=O)C(C)C)c3ccccc3OC)cc2c1	LEDGF integ inh 19 | IN multimer act inactive | TRFRET interf inactive | LEDGF integ conf inactive
O=C(NCCNCc1ccc(F)cc1)c1ccco1	LEDGF integ inh 22 | IN multimer act inactive | TRFRET interf inactive | LEDGF integ conf inactive
Cc1c(OC(C(=O)O)c2ccccc2)ccc2c3c(c(=O)oc12)CCC3 (configuration not stated)	none
CCCc1nc2ccc(C)cn2c1Cc1cccc(F)c1	none
CC(=O)Nc1cnc(/C=C\CCCO)cn1	none
COC(=O)c1cc2c(c3c4cc(OC)ccc4n(S(=O)(=O)c4ccc(F)cc4)c13)C(=O)N(C)C2	none (no result: DNMT1 block)
Nc1ccc2ccccc2c1[N+](=O)[O-]	none
